# Source: PubChem BioAssay (National Center for Advancing Translational Sciences (NCATS))
# IL-1B inflam inh – blocks inflammasome-driven IL-1 beta release. THP-1 LPS/ATP IL-1B secretion, AlphaLISA, 16 h; hits give low values. activity change, % at 57.5 µM. 360,000 tested, 4.7% active; in the data active = activity change below about -50%; inconclusive = mostly about -30% to -49%
#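 Secreted IL-1B measured by AlphaLISA bead assay after 16 h compound exposure of THP-1 cells; compounds (final up to 57.5 uM) added 1 h before LPS (250 ng/mL) and ATP (1.25 mM) stimulation; lower signal means less secretion.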
# D3 ag – D3 dopamine receptor (human) agonism | P35462 | D3R DiscoveRx beta-arrestin cells, luminescence, 90 min | max activation, % | 410,000 tested, 0.58% active; in the data active = max activation above about 30%
# Target sequence (P35462 whole entry, looked up): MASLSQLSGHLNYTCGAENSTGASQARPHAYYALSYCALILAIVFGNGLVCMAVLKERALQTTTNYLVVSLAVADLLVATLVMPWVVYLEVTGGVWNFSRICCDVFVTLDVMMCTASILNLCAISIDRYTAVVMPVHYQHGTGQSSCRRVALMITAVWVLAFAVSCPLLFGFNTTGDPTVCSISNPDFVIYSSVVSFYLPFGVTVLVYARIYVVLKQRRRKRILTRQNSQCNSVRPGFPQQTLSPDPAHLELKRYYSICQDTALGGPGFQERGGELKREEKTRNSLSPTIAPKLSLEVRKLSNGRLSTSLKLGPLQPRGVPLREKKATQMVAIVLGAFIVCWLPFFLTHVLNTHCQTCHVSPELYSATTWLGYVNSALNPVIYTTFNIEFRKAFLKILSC
#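 Agonist-mode cell screen: cells plated at 1500/well and incubated overnight at 37 °C, then exposed to library compounds for 90 min at 37 °C. Detection reagent was added for 30–60 min at room temperature, and luminescence was read.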
# S2 tox – viability counter-screen for ATXN expression inhibitors; AID 651635; S2 cells (HEK-293 line with an ATXN2-luciferase reporter) viability, CellTiter-Fluor protease fluorescence, 24 h; 400,000 tested, 0.49% active; Potency, µM (top dose mostly 56.7 µM), usual class: cytotoxic; note: nearly all actives have a fitted effect of over 40% in size
# ATXN2 expr inh – inhibitors of ATXN2 expression; HEK-293 ATXN2-luciferase reporter, luminescence, 24 h; Potency, µM (top dose mostly 57 µM), hits mostly inhibitors; 360,000 tested, 0.72% active; note: nearly all actives have a fitted effect of over 55% in size
#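 ATXN2-luciferase reporter cells (luciferase flanked by upstream and downstream ATXN2 gene portions) were treated 24 h at 37 °C with compounds at up to 57 uM. SteadyGlo luminescence gave expression; GF-AFC fluorescence gave viability.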
# D3 antag – antagonists of human D3 dopamine receptor | P35462 | D3R cells, DiscoveRx beta-arrestin luminescence, antagonist mode; hits give low values | max response, negative = inhibition, % | 360,000 tested, 2.5% active | AID 652054; in the data active = max response below about -50%; inconclusive = no clear call, values can overlap the other calls
#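 Cells plated overnight at 1500 cells/well, then exposed to library compounds with dopamine controls for 90 minutes at 37 degrees C. DiscoveRx reagent added for 30–60 minutes at room temperature; luminescence read, quantitative HTS format.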
# Integrin act MD – activators of alpha7 integrin expression for muscular dystrophy; alpha7betagal myoblasts, beta-gal FDG fluorescence, 48 h; Potency, µM (titrated, usually from 38.3 µM), hits mostly activators; 350,000 tested, 0.064% active; AID 624291; note: nearly all actives have a fitted effect of over 60% in size
#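 alpha7betagal+/- myoblasts (passage 13, 250/well) treated 48 h at 37C with compounds at 1:260 dilution of DMSO stock. Lysed, then beta-galactosidase activity read as FDG fluorescence (ex 480/em 540) after 30 min, with pre-read for autofluorescence.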
# Hits are given with their value; – = inactive; ? = inconclusive; · = not tested or not shown; [ ] = dose if it differs, or a comment. A selection: hits, their analogues and other compounds. The true share with any hit is near 7%. Unless noted, calls come from the whole dose curve; as a rule, active = well fitted curve in the direction sought with a large enough effect; inconclusive = small, poorly fitted or top-dose-only effect, or another doubt; inactive = no such curve, though single readings can be large; an effect the other way counts as inactive or inconclusive.
SMILES,IL-1B inflam inh,D3 ag,S2 tox,ATXN2 expr inh,D3 antag,Integrin act MD
CC1=C(C(=O)Nc2ccc(C(=O)NCCCN3CCCCC3C)cc2)SCCO1 (stereo not drawn),?,–,–,·,–,–
Cc1ccc(Cl)cc1Nc1nc(N2CCOCC2)nc(N2CCOCC2)n1,-54,–,–,–,–,–
COCCNC(=O)/C(C#N)=C/c1cccc(/C=C(\C#N)C(=O)NCCOC)c1,-99,–,?,–,–,–
CS/C(=N\S(=O)(=O)c1ccc(Cl)cc1)c1ccccc1,–,–,–,–,–,–
CCN(CC)CCOC(=O)C1(c2ccc([N+](=O)[O-])cc2)CCCC1,–,–,–,–,?,·
Cc1c(N=NC2=C(O)CC(C)(C)CC2=O)cc2c(c1[N+](=O)[O-])C(C)(C)CC2(C)C,·,–,?,–,–,–
CCOc1ccc(-c2nn3c(-c4ccc(F)cc4)nnc3s2)cc1,–,–,–,–,-64,–
CCCc1ccc(Oc2cn[nH]c2-c2ccc(O)c(C)c2O)cc1,-64,–,?,?,–,–
O=C(NCc1ccco1)C(=O)c1cn(CC(=O)N2CCCCC2)c2ccccc12,–,–,–,–,–,–
Cc1ccc(NC(=O)C(OC(=O)c2ccc(NC(N)=O)cc2)c2ccccc2)cc1Cl (stereo not drawn),-53.0,–,–,–,–,–
NC(=O)N/N=C/c1ccccc1OC(=O)c1cc2ccccc2oc1=O,–,–,–,·,-57,–
COc1ccc(NC(=O)C(c2ccc(OC)cc2)N(Cc2ccco2)C(=O)CC2NC(=O)NC2=O)cc1 (stereo not drawn),–,–,–,–,–,–
CC1(C)C=Cc2c(c3ccccc3[nH]c2=O)O1,–,–,–,–,–,–
Cn1ccnc1SCC(=O)Nc1cccc(C(F)(F)F)c1,–,–,–,–,–,–
CCOc1ccc(-n2cc(-c3ccccc3)c3c(N4CCOCC4)ncnc32)cc1,-88,–,–,–[11.3 µM],–,–
Cc1cc(/C=C(\C#N)C(=O)Nc2ccccc2)c(C)n1-c1ccc(F)cc1,·,–,–,–,·,·
c1cncc(CNc2nc(-c3cccnc3)nc3ccccc23)c1,–,–,–,–,–,–
CC(O)C(NS(=O)(=O)c1ccc(Cl)cc1)C(=O)OCC(=O)c1c[nH]c2ccccc12 (stereo not drawn),-55,–,–,–,–,–
Cc1cnnn1-c1ccc(C(=O)CCl)cc1,-108.5,–,–,–,–,–
CCn1c2ccccc2c2c3ncc4cccn4c3ccc21,-76,–,–,–,–,–
O=[N+]([O-])c1ccc(COc2cccc(CN3CCOCC3)c2)cc1,–,–,?,–,–,–
NC(=O)CC(NC(=O)Cc1ccc(Br)cc1)c1ccc(NCC2CC2)c([N+](=O)[O-])c1 (stereo not drawn),–,–,–,–,?,–
C[C@H]1NC(=O)[C@@]2(C)[C@@H](c3ccccc3)[C@H]3COc4ccccc4[C@@H]3N2C1=O,–,–,–,–,–,–
O=S(=O)(Cc1ccccc1)c1cnc2ccccc2n1,-89,–,–,–,–,–
COC(=O)C1=C(C)N(Cc2ccccc2)C(=NCCCCO)N[C@H]1c1ccccc1,–,–,–,–,–,–
SMILES,IL-1B inflam inh,D3 ag,S2 tox,ATXN2 expr inh,D3 antag,Integrin act MD
COc1ccccc1NC(=S)NNC(=O)c1cc(C)n(C)n1,–,–,–,–,-50.4,–
CCc1nc2ccc(C(=O)N3CCCCC3)cn2c1N(CCC(C)C)CCN(C)C,–,53,–,–,–,·
CCSc1ncc(Cl)c(C(=O)Nc2ccc(S(=O)(=O)N3CCCCC3CC)cc2)n1 (stereo not drawn),·,–,–,–,·,·
CCOc1ccccc1NC(=O)c1cnc(N2CCOCC2)c2ccccc12,·,–,·,·,·,·
CCOc1ccc(CCn2c(-c3ccco3)nc3ccccc3c2=O)cc1OCC,-57.0,35.9,?,?,–,–
CN1CCC[C@H]1CCNC(=O)c1c(-c2ccsc2)sc2ccccc12,–,–,–,–,–,–
CN1CCN(Cc2ccc(-c3ccc(Cl)cc3)o2)CC1,–,–,?,–,-71,–[7.66 µM]
Cc1cc(=S)c2ccccc2[nH]1,-86,–,–,–,–,–
CCOc1ccc(NC(=O)Nc2ccccc2C(N)=O)cc1,–,–,–,–,–,–
COc1ccc(C(=O)N/N=C/c2ccc(OC)c(COc3ccc(F)cc3)c2)cc1,–,–,–,–,–,–
O=C(Nc1ccc([N+](=O)[O-])cc1)c1cccc([N+](=O)[O-])c1,–,–,?,·,–,–
c1cncc(CSc2ccc(-c3ccc4c(c3)OCO4)nn2)c1,-51,–,?,–,–,?
COCCN1CCN(C(=O)c2cnn(-c3nccc(-c4cc5ccccc5o4)n3)c2C2CC2)CC1,·,·,–,·,·,·
COc1ccc(Cl)cc1NC(=O)Nc1cccc([N+](=O)[O-])c1C,–,–,?,20µM,-76.1,–
CO/N=C/C(=N\Nc1cc(OC)cc(OC)c1)C(=O)c1ccccc1,–,–,–,–,–,–
COc1ccc(-n2nnc3c(=O)n(CC(=O)Nc4cc(C)on4)cnc32)cc1,–,–,–,–[11.3 µM],–,–
CCOc1ccc2oc(C(=O)Nc3ccc(N4CCOCC4)cc3)c(C)c2c1,–,–,?,–,–,–
COC(=O)c1c(NC(=O)Cc2cccs2)sc2c1CCC(C)C2 (stereo not drawn),-83,–,–,–,–,–
CCN(CC)CCNC(=O)CSc1c2c(nc3cc(Cl)ccc13)CCCC2,-104,–,·,·,?,–
COc1ccc(CN2CCN(c3ccccc3OC)CC2)cc1OC,–,–,–,–,-77,–
CCOc1ccc(C(C(=O)NCC2CCCO2)N(C(=O)c2snc(C(N)=O)c2N)c2ccc3c(c2)OCCO3)cc1 (stereo not drawn),-59,–,–,–,–,–
C=C(C)Cn1c2ccc(NC(=O)NCC)cc2c(=O)n1C,–,–,–,–,–,·
CCOC(=O)[C@]12CCC=C1N(Cc1ccc(Cl)cc1Cl)C(=O)[C@H](CC(=O)NCCc1ccccc1OC)C2,?,–,?,?,–,·
CCCC(=O)NC(c1ccc(OC)cc1)c1ccc2cccnc2c1O (stereo not drawn),–,–,·,1.9µM,–,–
